Source: PubChem BioAssay
An excerpt weighted towards active compounds, which were near 3.5% of everything screened.
Pf apPOL inh: Pf-apPOL DNA polymerase inhibition; inhibition, % at 10 µM; AID 1794808; Recombinant Pf-apPOL, molecular beacon fluorescence, 1.5 h; hit rate 0.25% among 210,000
mHTT CaM bind: mHTT-calmodulin interaction abrogation; P42858; AlphaScreen His-mHTT/GST-CaM binding, luminescence; inhibition, % at 15 µM; hit rate 3.6% among 190,000; AID 1671202
A number is an active result. Cut-off read from the data, not from the text of the source: active = inhibition above about 50%; inactive = the rest.

Screening Cc1ccc(S(=O)(=O)CCC(=O)Nc2ncc(Br)s2)cc1 returned Pf apPOL inh inactive and mHTT CaM bind 69.0.
Screening CC(=O)C1=C(C)Nc2sc(C(=O)c3cccc([N+](=O)[O-])c3)c(N)c2C1c1cccnc1 (stereo not drawn) returned Pf apPOL inh inactive and mHTT CaM bind 57.
Screening Cc1ccc(CNC(=O)N2CCC3(CC2)Nc2cc(F)ccc2-n2cccc23)cc1 returned Pf apPOL inh inactive and mHTT CaM bind 66.
`CC1=C(C(=O)N2CCOCC2)C(c2ccc(OC(F)(F)F)cc2)C2=C(CCCC2=O)N1` (stereo not drawn) gave Pf apPOL inh inactive and mHTT CaM bind inactive.
Screening COc1ccc(CNC(=O)C(=O)NCC2CCN(Cc3ccccc3)CC2)cc1 returned Pf apPOL inh inactive and mHTT CaM bind inactive.
For CCn1cc2c3c(cccc31)CN(C(C)=O)CC2 the results were Pf apPOL inh inactive and mHTT CaM bind inactive.
O=C(CN1CCN(C(=O)c2cc(-c3ccco3)[nH]n2)CC1)c1ccco1 was read as Pf apPOL inh 73 and mHTT CaM bind 60.
COc1ccccc1C1CC(c2cccc(F)c2)=NN1C(=O)CN1CCN(C)CC1 (stereo not drawn) was read as Pf apPOL inh inactive and mHTT CaM bind 99.
Cn1c(=O)c2c(ncn2CC(=O)N/N=C/c2ccco2)n(C)c1=O was read as mHTT CaM bind inactive.
`CC(=O)Nc1ccc(Nc2nnc(-c3ccc(O)cc3)c3ccccc23)cc1` gave Pf apPOL inh inactive and mHTT CaM bind inactive.
`O=[N+]([O-])c1ccccc1C1CC(c2ccccc2)=NN1` (stereo not drawn) gave Pf apPOL inh inactive and mHTT CaM bind 61.
COc1ccc(C2CC(=O)C3=C(C2)Nc2ccccc2NC3c2cccc(C(F)(F)F)c2)cc1 (stereo not drawn) was read as Pf apPOL inh inactive and mHTT CaM bind inactive.
CC(C)CC(=O)Nc1ccc(-n2cnc(C(=O)N3CCSCC3)c2)nc1 was read as Pf apPOL inh inactive and mHTT CaM bind inactive.
`Cc1oc(C(C)(C)C)cc1C(=O)Nc1ccc(I)cc1` gave Pf apPOL inh inactive and mHTT CaM bind inactive.
`O=C1CCC[C@@H]2C[C@@]3(C[C@@H]4CCN1[C@H]24)Nc1cc(Cl)c(Cl)cc1NC3=NCc1ccccc1` gave Pf apPOL inh inactive and mHTT CaM bind 98.
Screening COc1ccccc1Oc1coc2cc(OC(=O)C(C)C)ccc2c1=O returned Pf apPOL inh inactive and mHTT CaM bind 100.
`COc1cccc(N2CCN(C(=O)c3csc(-c4cccnc4)n3)CC2)c1` gave Pf apPOL inh inactive and mHTT CaM bind inactive.
Cc1ccccc1C(=O)Nc1ccc(C)c([N+](=O)[O-])c1 was read as Pf apPOL inh inactive and mHTT CaM bind inactive.
`Cc1nnc(NC(=O)c2ccc(S(=O)(=O)NCc3ccc4c(c3)OCO4)o2)s1` gave Pf apPOL inh inactive and mHTT CaM bind 99.9.
CCCCCCN1C[C@H](n2cc(C3CC3)nn2)[C@@H](O)C[C@@H]1c1ccc(OC)cc1 was read as Pf apPOL inh inactive and mHTT CaM bind 97.9.
For O=C1[C@H](Cc2ccccc2)NC/C=C\C[C@@H](c2ccco2)N1Cc1ccccc1 the results were Pf apPOL inh inactive and mHTT CaM bind inactive.
Screening COc1cccc(N2CCN(C(=O)c3sc4cccc(F)c4c3OC)CC2)c1 returned Pf apPOL inh inactive and mHTT CaM bind inactive.
O=C(NC(c1ccccc1)c1ccccc1)c1ccccn1 was read as Pf apPOL inh inactive and mHTT CaM bind inactive.
For N#CCCN1CCN(CN2C(=O)C(=O)c3ccccc32)CC1 the results were Pf apPOL inh inactive and mHTT CaM bind inactive.
`O=C(O)C1C2C=CC(C2)C1C(=O)Nc1ncccc1O` (stereo not drawn) gave Pf apPOL inh 79.5 and mHTT CaM bind inactive.
Screening CCOC(=O)N1CCC(NC(=O)C2CCN(c3nc4nc[nH]c(=O)c4s3)CC2)CC1 returned Pf apPOL inh inactive and mHTT CaM bind inactive.
For N#CC1=C(N)Oc2n[nH]c(-c3ccccn3)c2C1c1ccc2c(c1)OCO2 (stereo not drawn) the results were Pf apPOL inh inactive and mHTT CaM bind 62.
For Cc1ccc(-c2cncc(C(=O)Nc3cc(C)cc(C)c3)c2)cc1 the results were Pf apPOL inh inactive and mHTT CaM bind inactive.
`CSc1nnc(-c2nn(C)c3c2CN(C(=O)C(C)C)CC3)n1C` gave Pf apPOL inh inactive and mHTT CaM bind inactive.
CCCC(=O)N1CCc2c(c(C(=O)NCc3ccc(Cl)cc3)nn2C)C1 was read as Pf apPOL inh inactive and mHTT CaM bind 84.
For CC(C)C1C(=O)N(Cc2cn(CCC3OCCCO3)nn2)CCS(=O)(=O)N1Cc1ccc(-c2cccc(CO)c2)cc1 (stereo not drawn) the results were Pf apPOL inh inactive and mHTT CaM bind inactive.
For CN1CCN(Cc2cncc(-c3cc4ccccc4s3)c2)CC1 the results were Pf apPOL inh inactive and mHTT CaM bind 55.
CC1=C(C(=O)Nc2ccccn2)C(c2ccc(N(C)C)cc2)n2ncnc2N1 (stereo not drawn) was read as Pf apPOL inh inactive and mHTT CaM bind inactive.
`O=C(Oc1ccc(I)cc1)c1ccccc1I` gave Pf apPOL inh inactive.
Screening O=C(Nc1ccccc1F)c1ccc(C(=O)Nc2ccccc2F)cc1 returned Pf apPOL inh inactive and mHTT CaM bind inactive.
Screening O=C(c1ccccc1)N1CCN(c2ccc(F)cc2[N+](=O)[O-])CC1 returned Pf apPOL inh inactive and mHTT CaM bind inactive.
Cc1cc(F)ccc1NC(=O)Cc1nnc(-c2ccc3ncccc3c2)o1 was read as Pf apPOL inh inactive and mHTT CaM bind inactive.
Screening Cc1ccc2ncn(C3CCN(C(=O)COc4ccccc4)CC3)c2c1 returned Pf apPOL inh inactive and mHTT CaM bind inactive.
For CC(C)C(=O)NC(c1ccco1)c1ccc2cccnc2c1O (stereo not drawn) the results were Pf apPOL inh inactive and mHTT CaM bind 100.
`COCCCN1COc2ccc3c(c2C1)OC(=Cc1cc(OC)c(OC)c(OC)c1)C3=O` gave Pf apPOL inh inactive and mHTT CaM bind inactive.
Screening O=C(NC(N1CCCCC1)C(Cl)(Cl)Cl)c1ccc(Cl)cc1 (stereo not drawn) returned Pf apPOL inh inactive and mHTT CaM bind inactive.
For COc1ccc(S(=O)(=O)n2nnc3ccccc32)c(C)c1 the results were Pf apPOL inh inactive and mHTT CaM bind inactive.
O=C(NCCS(=O)(=O)N1CCN(Cc2ccccc2)CC1)c1c(F)cccc1Cl was read as Pf apPOL inh inactive and mHTT CaM bind inactive.
`Cc1ccccc1-c1nc(C2CCN(C(=O)c3ccc(Br)cc3)CC2)no1` gave Pf apPOL inh inactive and mHTT CaM bind 53.7.
`COc1ccc(C(=O)N=C2C=C(C)C(=O)C(C)=C2)cc1` gave Pf apPOL inh inactive and mHTT CaM bind inactive.
`CCC1(CC)OC(c2c([N+](=O)[O-])cc([N+](=O)[O-])cc2[N+](=O)[O-])Nc2ccccc21` (stereo not drawn) gave Pf apPOL inh inactive and mHTT CaM bind 79.0.
Cn1nc([N+](=O)[O-])nc1Sc1cccc2cccnc12 was read as Pf apPOL inh inactive and mHTT CaM bind 66.1.
COCCn1c(C)c(C)n2c3c(=O)n(CC(=O)c4ccc(F)cc4)c(=O)n(C)c3nc12 was read as Pf apPOL inh inactive and mHTT CaM bind inactive.
`Cc1cc(NCC(O)c2ccc([N+](=O)[O-])cc2)nc(-n2nc(C)cc2C)n1` (stereo not drawn) gave Pf apPOL inh inactive and mHTT CaM bind 97.
Screening CCn1ccc(C(=O)N2CCCC2c2nc(-c3cccc(Cl)c3)no2)n1 (stereo not drawn) returned Pf apPOL inh inactive and mHTT CaM bind inactive.
`O=C(Oc1ccc2c(c1)OC(=Cc1ccccc1)C2=O)c1ccco1` gave Pf apPOL inh inactive and mHTT CaM bind inactive.
`COCC(=O)N1CCN(c2cccc(C)c2)C(=O)C1C` (stereo not drawn) gave Pf apPOL inh inactive and mHTT CaM bind inactive.
